Measurements published in PubChem BioAssay (NCATS).
Several values for one entry are separate records, joined by “and”; a condition that tells them apart may be missing. Identical values can stand only once. Records with an inconclusive call do not appear. Activity calls are given as the source filed them. Unless noted, calls come from the whole dose curve; as a rule, active = well fitted curve in the direction sought with a large enough effect; inconclusive = small, poorly fitted or top-dose-only effect, or another doubt; inactive = no such curve, though single readings can be large; an effect the other way counts as inactive or inconclusive.

How the values were obtained:
[1] = Cell Viability - LYMP2-002 (AID 977); details: LYMP2-002 lymphoblastoid cell viability, qHTS; series mostly up to 92.2 µM;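 note: compound exposure lasted 24 h at 37 °C; plate controls were DMSO only for no effect and 92 µM tetraoctylammonium bromide for full effect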
Summary of the method: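 Human lymphoblastoid LYMP2-002 cells, 2500 per well, exposed to compounds for 24 h at 37 C in complete medium; viability read as intracellular ATP by CellTiter-Glo luminescence, AC50 from Hill fits.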

[2] = Cell Viability - LYMP2-006 (AID 978); details: LYMP2-006 lymphoblastoid cell viability, qHTS; series mostly up to 92.2 µM; note: % is set by controls: 0 for no effect and ±100 for the full control effect; nearly all actives have a fitted effect of over 60% in size
Summary of the method: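 Cells are seeded at 2500 per well and rested 5 hr at 37 C. Compounds are added across a concentration series for 24 hr at 37 C, after which ATP is quantified by luciferase luminescence.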

[3] = Cell Viability - LYMP2-007 (AID 979); details: LYMP2-007 lymphoblastoid cell viability; series mostly up to 92.2 µM;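 note: cells exposed to compound for 24 h before reading; 0% = DMSO only and the negative end = 92 µM tetraoctylammonium bromide; nearly all actives have a fitted effect of over 60% in size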
Summary of the method: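 Human lymphoblastoid LYMP2-007 cells (2500/well) preincubated 5 h at 37 C, then treated 24 h at 37 C in complete medium. Viability by CellTiter-Glo ATP luminescence after 30 min at room temperature; AC50 from Hill fits.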

[4] = Cell Viability - LYMP2-008 (AID 980); details: LYMP2-008 lymphoblastoid cell viability, qHTS; series mostly up to 92.2 µM; note: % is set by controls: 0 for no effect and ±100 for the full control effect; nearly all actives have a fitted effect of over 60% in size
Summary of the method: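 LYMP2-008 lymphoblastoid cells (2500/well) plated 5 h, then treated 24 h at 37 C in complete medium. Viability read as intracellular ATP by CellTiter-Glo luminescence after 30 min at room temperature; AC50 from Hill fits.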

[5] = Cell Viability - LYMP2-010 (AID 981); details: LYMP2-010 lymphoblastoid cell viability, qHTS; series mostly up to 92.2 µM; note: nearly all actives have a fitted effect of over 55% in size; note: potency is the fitted concentration of half-maximal effect
Summary of the method: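 Human lymphoblastoid LYMP2-010 cells (2500/well) treated 24 h at 37 C in complete medium; viability read as intracellular ATP by CellTiter-Glo luminescence. AC50 from Hill fits of concentration-response data; tetraoctylammonium bromide positive control.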

[6] = Cell Viability - LYMP2-012 (AID 982); details: LYMP2-012 lymphoblastoid cell viability qHTS; series mostly up to 92.2 µM;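 note: cellular ATP by luciferase luminescence where a drop means cytotoxicity; cells exposed to compound for one day before reading; 0% = DMSO only and full loss = 92 µM tetraoctylammonium bromide; nearly all actives have a fitted effect of over 55% in size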
[7] = Cell Viability - LYMP2-014 (AID 983); details: LYMP2-014 lymphoblastoid cells, viability qHTS; series mostly up to 92.2 µM;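 note: plate controls were DMSO only for no effect and 92 µM tetraoctylammonium bromide for full effect; nearly all actives have a fitted effect of over 50% in size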
Summary of the method: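 LYMP2-014 human lymphoblastoid cells, 2500/well, treated 24 h at 37 C in complete medium; viability by CellTiter-Glo ATP luminescence after 30 min at room temperature. AC50 from Hill fits of qHTS concentration-response; tetraoctylammonium bromide positive control.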

[8] = Cell Viability - LYMP2-016 (AID 984); details: LYMP2-016 lymphoblastoid cell viability, qHTS; series mostly up to 92.2 µM; note: % is set by controls: 0 for no effect and ±100 for the full control effect; nearly all actives have a fitted effect of over 55% in size
Summary of the method: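 Cells were seeded at 2500 per well and rested 5 hr before a 24 hr compound exposure at 37 C. Viability was then gauged as cellular ATP by luciferase luminescence, with AC50 values fitted to the Hill equation.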

[9] = Cell Viability - LYMP2-018 (AID 985); details: LYMP2-018 lymphoblastoid cells, viability (qHTS); series mostly up to 92.2 µM; note: nearly all actives have a fitted effect of over 50% in size; note: potency is the fitted concentration of half-maximal effect
Summary of the method: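 Human lymphoblastoid LYMP2-018 cells, 2500/well, settled 5 hr at 37 C then exposed to compound 24 hr at 37 C; intracellular ATP measured by CellTiter-Glo luminescence. AC50 from Hill-equation concentration-response fits.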

[10] = Cell Viability - LYMP2-020 (AID 986); details: series mostly up to 92.2 µM;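 note: plate controls were DMSO only for no effect and tetraoctylammonium bromide at 92 µM for full effect; nearly all actives have a fitted effect of over 55% in size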
Summary of the method: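 Human lymphoblastoid LYMP2-020 cells (2500/well) preincubated 5 h at 37 C, then treated 24 h at 37 C. Viability measured as intracellular ATP by CellTiter-Glo luminescence after 30 min at room temperature; AC50 from Hill fits.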

[11] = Cell Viability - LYMP2-022 (AID 987); details: LYMP2-022 lymphoblastoid cell viability; series mostly up to 92.2 µM; note: nearly all actives have a fitted effect of over 55% in size; note: potency is the fitted concentration of half-maximal effect
Summary of the method: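 LYMP2-022 lymphoblastoid cells (2500/well, complete medium) were treated with compounds for 24 hours at 37 C; intracellular ATP was then read by CellTiter-Glo luminescence after 30 min at room temperature. AC50 values were derived from Hill-equation fits.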

[12] = Cell Viability - LYMP2-024 (AID 988); details: LYMP2-024 lymphoblastoid cell viability; series mostly up to 92.2 µM;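 note: plate controls were DMSO only for no effect and 92 µM tetraoctylammonium bromide for full effect; nearly all actives have a fitted effect of over 60% in size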
Summary of the method: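 Human lymphoblastoid LYMP2-024 cells (2500/well) rested 5 hr, then treated with compound for 24 hr at 37 C in complete medium. Viability was measured as intracellular ATP by CellTiter-Glo luminescence. AC50 values came from Hill-equation fits.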

[13] = Cell Viability - LYMP2-026 (AID 989); details: LYMP2-026 lymphoblastoid cell viability, qHTS; series mostly up to 92.2 µM; note: % is set by controls: 0 for no effect and ±100 for the full control effect; nearly all actives have a fitted effect of over 50% in size
Summary of the method: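 Human lymphoblastoid LYMP2-026 cells, 2500/well, exposed to compound 24 h at 37 C in complete medium. Viability as intracellular ATP by CellTiter-Glo luminescence; AC50 from Hill fits of qHTS concentration-response.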

[14] = target: Alpha-galactosidase A (Homo sapiens) (UniProt P06280); assay: Counterscreen for Glucocerebrosidase Inhibitors: qHTS Assay for Human alpha-Galactosidase at pH 4.5 (AID 992); details: purified enzyme, fluorogenic substrate; series mostly up to 76.9 µM; note: 0% is about no effect
Chain of Alpha-galactosidase A (Homo sapiens) (P06280 whole entry, looked up): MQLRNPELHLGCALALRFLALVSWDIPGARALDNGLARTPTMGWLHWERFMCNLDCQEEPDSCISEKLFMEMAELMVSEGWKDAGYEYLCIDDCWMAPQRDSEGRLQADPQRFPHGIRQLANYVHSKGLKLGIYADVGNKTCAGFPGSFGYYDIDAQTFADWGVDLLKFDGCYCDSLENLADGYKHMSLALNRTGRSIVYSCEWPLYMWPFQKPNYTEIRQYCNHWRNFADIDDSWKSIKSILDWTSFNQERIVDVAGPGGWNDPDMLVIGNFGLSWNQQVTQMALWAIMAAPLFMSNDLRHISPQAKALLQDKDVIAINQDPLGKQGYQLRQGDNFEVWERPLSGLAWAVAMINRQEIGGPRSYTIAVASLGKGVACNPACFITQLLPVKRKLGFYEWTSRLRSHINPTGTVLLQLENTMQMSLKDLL
Summary of the method: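 Concentration-response curves (0.7 nM to 77 uM final) were modeled with the Hill equation to give AC50. Reactions: 2 nM enzyme, 80 uM fluorogenic alpha-galactoside, pH 4.5 citric acid buffer, 20 min, room temperature.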

[15] = Cell Viability - LYMP1-002 - Assay at 24 hr (AID 993); details: LYMP1-002 lymphoblastoid cells viability; series mostly up to 92.2 µM; note: % is set by controls: 0 for no effect and ±100 for the full control effect
Summary of the method: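 Human lymphoblastoid LYMP1-002 cells (2500/well) treated 24 h at 37 °C; viability as intracellular ATP by CellTiter-Glo luminescence. Tetraoctylammonium bromide as positive control; AC50 from Hill-equation fits of qHTS concentration-response.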

[16] = Cell Viability - LYMP1-002 - Assay at 40 hr (AID 994); details: LYMP1-002 lymphoblastoid cell viability; series mostly up to 92.2 µM; note: nearly all actives have a fitted effect of over 60% in size; note: potency is the fitted concentration of half-maximal effect
Summary of the method: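 LYMP1-002 human lymphoblastoid cells (2500/well, complete medium) were treated with compounds for 40 hr at 37 C. Intracellular ATP was measured by CellTiter-Glo luminescence, and AC50 values came from Hill-equation fits of concentration-response data; tetraoctylammonium bromide was the positive control.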

[17] = target: alpha-glucosidase (Oryza sativa, rice) (UniProt Q653V4); assay: Counterscreen for Glucocerebrosidase Inhibitors: qHTS Assay for Rice alpha-Glucosidase at pH 5.0 (AID 997); details: rice alpha-glucosidase enzyme activity; series mostly up to 76.9 µM;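 note: 0% = full activity with enzyme and -100% = basal without enzyme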
Summary of the method: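 Rice alpha-glucosidase (4 nM final) with 400 uM 4-methylumbelliferyl-alpha-D-glucopyranoside in citrate buffer pH 5.0, 20 min at room temperature, stopped at pH 10; fluorescence 365/440 nm, compounds 0.7 nM–77 uM, AC50 from Hill fits.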

[18] = qHTS Assay for Lipid Storage Modulators (AID 1519; calls by dose curve; for activity change, negative = inhibition: % is set by controls: 0 for no effect and ±100 for the full control effect); details: Drosophila S3 cells, BODIPY lipid droplet/cell ratio, laser cytometry, cells loaded with oleic acid
Summary of the method: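 Cells seeded at 5,000 per well were treated with compounds over a concentration series and loaded with oleic acid (400 uM, as added). Lipid droplet fluorescence (488 nm excitation, 500-530 nm channel) was read by laser-scanning cytometry and normalized to 20 uM Triacsin C.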

[19] = Validation of Assay for Modulators of Lamin A Splicing (AID 1459; active = well fitted curve in the direction sought with a large enough effect in the signal ratio; the % refers to the signal ratio;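 note: cells exposed to compound for two days before reading; 0% is about no effect; ratio rise marks activators and ratio drop marks inhibitors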); details: Lamin A splicing dual RFP/GFP fluorescence reporter; series mostly up to 9.22 µM
Summary of the method: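 HeLa S3 lamin A-EGFP/DsRed2 stable clone, 600 cells/well, Opti-MEM 2% FBS; compounds by pin tool; 48 hrs, 37 °C/5% CO2; Acumen 488 nm scan, objects 10-100 um; GFP/RFP intensity ratio.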

[20] = measured here: cell count channel max response
[21] = measured here: lipid channel max response

O=P1(N(CCCl)CCCl)NCCCO1 (configuration not stated)
inactive: outcome [1] | outcome [2] | outcome [3] | outcome [4] | Potency [5] | outcome [6] | outcome [7] | outcome [8] | Potency [9] | outcome [10] | Potency [11] | outcome [12] | outcome [13] | outcome [14] | Potency [15] | Potency [16] | outcome [17] | activity change, negative = inhibition ([18]; at 57.5 µM (top of the series)) 0.148%
-27.9%: max response [18, 20]
-28.7%: max response [18, 21]

CCC1(CC)C(=O)C=CNC1=O
-7.28% and 25.2%: max response [18, 21]
-5.28% and 19.1%: max response [18, 20]
inactive: activity change, negative = inhibition ([18]; at 25.7 µM (top of the series)) -2.39% | activity change, negative = inhibition ([18]; at 57.5 µM (top of the series)) 5.04%

CCOC(=O)CC(SP(=S)(OC)OC)C(=O)OCC (configuration not stated)
inactive: outcome [1] | outcome [2] | outcome [3] | outcome [4] | Potency [5] | outcome [6] | outcome [7] | outcome [8] | Potency [9] | outcome [10] | Potency [11] | outcome [12] | outcome [13] | Potency [15] | Potency [16]

O=C1c2ccccc2C(=O)c2ccccc21
inactive: activity change, negative = inhibition ([18]; at 57.5 µM (top of the series)) 11.7%
29.4%: max response [18, 21]
14.4%: max response [18, 20]

COc1c2c(cc3c1OCO3)CCN(C)C2
inactive: activity change, negative = inhibition ([18]; at 25.7 µM (top of the series)) 1.64%
3.88%: max response [18, 21]
2.73%: max response [18, 20]

Oc1ccc(Cl)cc1
inactive: outcome [1] | outcome [2] | outcome [3] | outcome [4] | Potency [5] | outcome [6] | outcome [7] | outcome [8] | Potency [9] | outcome [10] | Potency [11] | outcome [12] | outcome [13] | Potency [15] | Potency [16]

CNC(C)(C)Cc1ccccc1
-19% and 14.2%: max response [18, 20]
inactive: activity change, negative = inhibition ([18]; at 25.7 µM (top of the series)) -3.38% | activity change, negative = inhibition ([18]; at 57.5 µM (top of the series)) 12%
-21.7% and 31.6%: max response [18, 21]

O=C(O)CCCc1ccc(N(CCCl)CCCl)cc1
active: Potency [5] 31.6 µM | Potency [9] 31.6 µM | Potency [11] 39.8 µM | Potency [16] 25.1 µM
inactive: outcome [1] | outcome [2] | outcome [14] | Potency [15] | outcome [17] | activity change, negative = inhibition ([18]; at 25.7 µM (top of the series)) 2.25% | activity change, negative = inhibition ([18]; at 57.5 µM (top of the series)) 2.66%
-7.28% and 5.28%: max response [18, 20]
-5.54% and 10.7%: max response [18, 21]

C=C(C)[C@H]1CN[C@H](C(=O)O)[C@H]1CC(=O)O
-9.16%: max response [18, 20]
inactive: activity change, negative = inhibition ([18]; at 57.5 µM (top of the series)) 0.0201%
-9.1%: max response [18, 21]

NC(=O)c1cc([N+](=O)[O-])cc([N+](=O)[O-])c1
7.25%: max response [18, 21]
0.174%: max response [18, 20]
inactive: activity change, negative = inhibition ([18]; at 57.5 µM (top of the series)) 2.42%

CC(C)N(CCC(C(N)=O)(c1ccccc1)c1ccccn1)C(C)C (configuration not stated)
33.6% and -11% and -15.7%: max response [18, 21]
23.6% and -10.4% and -17.4%: max response [18, 20]
inactive: outcome [19] | activity change, negative = inhibition ([18]; at 57.5 µM (top of the series)) 4.57% and -1.93% and 1.94%

CCCC(C)(COC(N)=O)COC(N)=O
inactive: outcome [1] | outcome [2] | outcome [3] | outcome [4] | Potency [5] | outcome [6] | outcome [7] | outcome [8] | Potency [9] | outcome [10] | Potency [11] | outcome [12] | outcome [13] | Potency [15] | Potency [16]
